Bioassay records (PubChem BioAssay)
FMDV inh = blocks foot and mouth disease virus; 1.2% of 410,000 active; Potency, µM (series often up to 57.9 µM), for the others: at the top dose activity change, negative = inhibition, actives largely listed as inhibitors; FMDV antiviral cell-based qHTS; AID 1159524; calls by dose curve; tested in HEK293T cells; further: read-out not given here; potency means the concentration at half of the fitted maximal effect; on the % scale 0 is the no-effect control and ±100 the full control effect; nearly all actives have a fitted effect of over 45% in size
MARV entry inh = Marburg virus entry inhibition. Marburg virus pseudotyped entry inhibition, cell reporter. Potency, µM (series often up to 37.8 µM), for the others: at the top dose activity change, negative = inhibition, hits mostly inhibitors. 1.8% of 300,000 active. AID 540276; calls by dose curve; tested in HEK293 cells; further: potency means the concentration at half of the fitted maximal effect; on the % scale 0 is the no-effect control and ±100 the full control effect
LASV entry inh = inhibitors of Lassa virus binding or cell entry; 1.2% of 300,000 active; Lassa virus pseudotype entry inhibition, cell reporter; Potency, µM (highest dose often 37.9 µM), for the others: at the highest dose activity change, negative = inhibition, usual class: inhibitors; calls by dose curve; tested in HEK293 cells; further: potency means the concentration at half of the fitted maximal effect; on the % scale 0 is the no-effect control and ±100 the full control effect; nearly all actives have a fitted effect of over 50% in size
HCV inh = blocks hepatitis C virus; Potency, µM (top dose mostly 41.8 µM), for inactives: at the top dose activity change, negative = inhibition, usual class: inhibitors; 3.4% of 340,000 active; Huh7.5.1 HCVcc-Cre infection, luciferase reporter, 44 h; active means well fitted inhibition curve with a large enough effect; inconclusive means small, poorly fitted or top-dose-only effect, or another doubt; inactive means no such curve, though single readings can be large or run the other way; further: potency means the concentration at half of the fitted maximal effect; on the % scale 0 is the no-effect control and ±100 the full control effect
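1,000 cells/well; 4 h culture; + compound; + HCVcc-Cre (~0.5 moi); 44 h; luciferase substrate, RT 15 min; read 15 sec.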
SARS PLpro yeast = inhibitors of SARS-CoV papain-like protease in yeast; S. cerevisiae expressing SARS-CoV PLpro, growth rescue; Potency, µM (titrated, usually from 32.9 µM), without a hit: at the highest dose activity, positive = growth rescue, most hits filed as activators; 0.19% of 330,000 active; calls by dose curve; further: potency means the concentration at half of the fitted maximal effect; 0% is about no effect; nearly all actives have a fitted effect of over 55% in size
HCMV antiviral = human cytomegalovirus inhibition | HFF cells, HCMV-luciferase reporter, 72 h; hits give low values | activity change, negative = inhibition, % at 57.5 µM | 4.5% of 410,000 active | AID 1259415; in the data active means activity change below about -60%; inconclusive means no clear call, values can overlap the other calls; inactive means above about -39%; further: on the % scale 0 is the no-effect control and ±100 the full control effect
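Inhibition of viral replication was scored as loss of reporter luminescence in HFFs infected with HCMV-luciferase (MOI 1 PFU/cell) for 72 h; compounds tested at 2 doses, normalized to buffer and Salinomycin controls.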
Numbers without * were called inactive; u = inconclusive; x = no result shown; + = active, no number; [ ] = remark or other dose. The list is not random: actives were taken first. Their share in the collection is about 8%.

SMILES	FMDV inh	MARV entry inh	LASV entry inh	HCV inh	SARS PLpro yeast	HCMV antiviral
c1csc(CNc2nc(CN3CCCC(c4nc5ccccc5o4)C3)nc3ccccc23)c1 (stereo unspecified)	7.6%	x	x	x	x	x
COc1ccc(NC(=O)CCCN2C(=O)/C(=C\c3ccco3)SC2=S)cc1	u	-4.8%	u	u	-18.2%	-101.4*
COc1ccc(-n2ncc3c(NCC(C)C)ncnc32)cc1	-29.6%	u	u	14.1µM*	-6.6%	120.5
CC(C)CC(=O)N1CCN(Cc2ccc(Cl)cc2)CC1	-25.3%	-4.6%	u	-7.9%	2.8%	33.7
CCCc1ccc(-c2ccc(/C=C/C(=O)O)cc2)nc1	0.0%	0.231µM*	0.461µM*	5.5%	-13.3%	u
C/C(CCc1ccccc1)=N\NC(=O)C(=O)Nc1cccc(Cl)c1	-4.2%	x	x	14.1%	1.3%	-19.3
CCOc1ccc(C(=O)Nc2ccccc2N2CCCC2)cc1	19.2%	2.9%	-7.5%	u	4.4%	-76.1*
COc1cc(OC)c(OC)cc1CN1CCCC(c2[nH]ncc2-c2cccc(C(F)(F)F)c2)C1 (stereo unspecified)	-6.6%	x	x	x	x	x
C[C@H](CO)N1C[C@H](C)[C@@H](CN(C)C(=O)NC2CCCCC2)Oc2c(NC(=O)Nc3ccccc3)cccc2C1=O	25.0%	x	x	u	4.6%	-34.2
Cc1cc(N2CCC(C(=O)Nc3ccc(F)cc3F)CC2)n2nc(C)c(-c3ccc(Cl)cc3)c2n1	-19.4%	6.4%[46.1 µM]	10.9%[46.1 µM]	x	x	-3.8
O=C(CN1C(=O)S/C(=C\c2ccccc2F)C1=O)NC1CCS(=O)(=O)C1 (stereo unspecified)	-13.4%	3.3%[46.1 µM]	18.3%[46.1 µM]	18.8%	3.0%	-61.9*
Cc1cccc(NC(=S)N/N=C/c2ccc([N+](=O)[O-])s2)c1	-11.8%	u	15.8µM*	8.91µM*	-34.3%	-92.5*
Cc1ccnc(NC(=O)c2cccc(OC(F)F)c2)n1	34.9%	u	4.5%[46.1 µM]	17.4%	-2.1%	-29.9
Cc1nc(NC(=O)c2ccccc2)sc1-c1csc(Nc2ccc(Cl)cc2)n1	x	x	x	x	-9.2%	x
O=C(Cc1cccs1)N/N=C/c1ccccc1	19.4%	-4.7%[46.1 µM]	u	-4.3%	-2.3%	55.2
Cc1ccc[n+](C2=C([O-])c3ccccc3C(=O)C2=O)c1	x	x	x	x	x	26.9
Cc1cc(Cl)c(S(=O)(=O)Nc2ccon2)cc1OCC(=O)NC1CCCCC1	0.0%	u	1.4%	1.0%	0.3%	13.8
Cc1[nH]nc(-c2ccc(OCc3cnn(-c4ccccc4)c3)cc2O)c1Oc1ccc(F)cc1	-23.1%	-3.5%	-2.5%	u	4.1%	-75.8*
COc1ccccc1NC(=S)N(Cc1ccco1)Cc1cc2cc(C)c(C)cc2[nH]c1=O	-16.3%	u	u	u	-1.6%	-61.9*
COc1ccc(CN2CCOc3ccc(C(O)c4cccnc4)cc3C2)cc1O (stereo unspecified)	-19.2%	x	x	x	x	x
COc1ccccc1NC(=S)NNC(=O)c1nn(C)c(C)c1Cl	0.0%	2.3%	21.3%	17.9%	7.9%	5.5
Cc1ccc(CSc2nnc([C@@H](N)C(C)C)o2)cc1	-3.6%	-1.7%[46.1 µM]	-0.6%[46.1 µM]	x	x	17.8
COCc1c(C(=O)N/N=C/c2cccc3ccccc23)nnn1-c1nonc1N	-5.5%	x	x	-29.3%	-3.2%	-3.7
Cc1ccc(OCc2nnc(NC(=O)c3ccco3)s2)c(C)c1	x	23.8%	3.0%	20.8%	-0.9%	-105.2*
Cc1ccc(/C=C2\SC(=S)N(CCCC(=O)Nc3nccs3)C2=O)cc1	-23.9%	u	6.4%	5.5%	1.9%	u
SMILES	FMDV inh	MARV entry inh	LASV entry inh	HCV inh	SARS PLpro yeast	HCMV antiviral
O=c1c2ccccc2nc2c3ccccc3c3nncn3n12	u	-4.3%	1.5%	-0.2%	-1.2%	u
CCOC(=O)NN=C1C[C@@H](O)[C@@H](O)[C@@H]2[C@H]3C(=O)N(C4CCCCC4)C(=O)[C@@H]3CC[C@H]12	x	19.7%[14.2 µM]	u	x	x	x
O=C(COC(=O)CNC(=O)c1ccccc1F)Nc1ncc(Cl)cc1Cl	-16.1%	x	x	-21.9%	-3.8%	71.0
CCCCNC(=O)CN1CCN(c2ncc(NC(=O)c3ccc(Cl)cc3)cc2C(=O)O)CC1	-16.1%	x	17.4%[46.1 µM]	x	x	10.8
COc1ccc(CNC(=O)C2CCN(S(=O)(=O)c3cccc(-c4noc(C)n4)c3)CC2)cc1	-21.4%	x	-0.3%[46.1 µM]	x	x	7.9
N#CCc1ccc(NC(=O)c2ccc(CN3CCc4ccccc4C3)cc2)cc1	u	x	x	2µM*	0.0%	-22.5
C/C(=N\O)c1oc2ccc3c(C)cc(=O)oc3c2c1C	-6.6%	-2.0%	13.5%	-5.7%	0.2%	-63.3*
CCOC(=O)c1c(C)nsc1NC(=O)C1CCCCC1	4.4%	5.2%[46.1 µM]	-6.7%[46.1 µM]	-13.8%	0.9%	-32.8
C=CCN(c1ccccc1)S(=O)(=O)c1cccc(C(=O)N2CC(C)CC(C)C2)c1 (stereo unspecified)	-14.0%	u	u	7.08µM*	-2.7%	-85.0*
N#C/C(=C\N1CCN(Cc2ccc3c(c2)OCO3)CC1)c1nc2ccccc2s1	-28.5%	-10.5%	-5.3%	14.1µM*	-5.7%	-18.3
Cc1ccc(S(=O)(=O)c2c(C(=O)c3ccccc3)cnc3cc4c(cc23)OCCO4)cc1	12.8%	u	u	-3.2%	-2.9%	-99.2*
COc1ccc([N+](=O)[O-])cc1Nc1ncnc2ccccc12	-16.4%	-4.6%	-1.2%	u	-0.5%	-61.9*
CCOc1cc(CNCCO)cc(Br)c1OCc1ccccc1	-7.6%	u	u	10µM*	-0.5%	u
C[C@]12c3[nH]c4cc(-c5ccco5)ccc4c3CCN1C(=O)[C@@H](CC(=O)NCC13CC4CC(CC(C4)C1)C3)C[C@@H]2C(=O)N1CCOCC1	u	x	x	25.1µM*	8.5%	-29.4
CCOC(=O)C1CCC(CNCc2ccccc2C)CC1 (stereo unspecified)	-20.0%	5.5%	-30.0%	7.9%	1.1%	-11.7
O=[N+]([O-])c1cccc(-c2cc(-c3cc(Br)ccc3O)[nH]n2)c1	28.2µM*	u	u	10µM*	-23.8%	u
CC(C)c1ccc(CN(C(=O)c2cccs2)C2CCS(=O)(=O)C2)cc1 (stereo unspecified)	u	-11.5%[46.1 µM]	u	6.0%	2.8%	-68.9*
COCc1c(C#N)c(NCc2cc(OC)c(OC)c(OC)c2)nc(C)c1[N+](=O)[O-]	14.1µM*	u	u	11.2µM*	0.1%	-34.1
Cn1c(=O)n(C)c2cc(N3CCOCC3)c(NS(=O)(=O)c3ccc(F)cc3)cc21	-4.8%	6.9%[46.1 µM]	-3.1%[46.1 µM]	x	x	26.2
COc1ccc(-c2nn(-c3ccccc3)cc2C(=O)O)cc1	-1.2%	x	x	11.1%	2.5%	23.8
CC(C)n1c(=S)[nH]c2cc(Cl)ccc21	-12.1%	x	x	2.8%	23.9%	-72.0*
